{"source": "PubChem BioAssay (NCATS)", "note": "Records with an inconclusive call do not appear. Entries that show only a call come without a potency. The source made the active and inactive calls. Calls follow the shape of the dose curve; as a rule, active = well fitted inhibition curve with a large enough effect; inconclusive = small, poorly fitted or top-dose-only effect; inactive = flat fitted curve, though single readings scatter."}
{"biological_target": "Calcium and integrin-binding protein 1 (Homo sapiens) (UniProt Q99828)", "sequence (Q99828 whole entry, looked up)": "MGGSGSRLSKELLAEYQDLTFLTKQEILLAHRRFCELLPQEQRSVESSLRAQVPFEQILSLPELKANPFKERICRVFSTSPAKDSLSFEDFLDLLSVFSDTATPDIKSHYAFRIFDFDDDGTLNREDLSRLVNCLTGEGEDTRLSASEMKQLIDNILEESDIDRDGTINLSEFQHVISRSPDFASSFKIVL", "assay": "Primary qHTS for Identification of Calcium Integrin Binding Protein 1 (CIB1) Competitor (AID 1508620);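 also: GST tagged CIB1 binding a fluorescein labelled alphaIIb integrin peptide tracer; top concentration of the series differs between compounds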", "conditions": "CIB1-GST / FITC-alphaIIb peptide fluorescence polarization; series mostly up to 114 µM", "in_short": "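Fluorescence polarization competition: CIB1-GST (1 uM final) preincubated with compound 15 min at room temperature, then FITC-labeled alphaIIb peptide (100 nM final) added for another 15 min. Polarization read at Ex 480/Em 540.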"}
{"smiles": "CC(C)CC(O)C(=O)Nc1cc(C(F)(F)F)ccc1Cl", "note": "(stereo not given)", "Potency": "inactive"}
{"smiles": "Cc1cc(C)n2ncc(C(=O)Nc3ccc(C(C)(C)C)cc3)c2n1", "Potency": "inactive"}
{"smiles": "Cc1ccc2nc3sc(C(=O)N4CCC(C(N)=O)CC4)cc3cc2c1", "Potency": "inactive"}
{"smiles": "CCOC(=O)c1[nH]c2c(c1C)CCC(c1ccco1)C2", "note": "(stereo not given)", "Potency": "inactive"}
{"smiles": "COc1cccc(NC(=S)N2CCN(c3ccc(C(F)(F)F)cc3[N+](=O)[O-])CC2)n1", "Potency": "inactive"}
{"smiles": "O=C1c2ccccc2NC(c2ccc(-c3cccs3)o2)N1O", "note": "(stereo not given)", "Potency": "inactive"}
{"smiles": "O=C(COC(=O)CNC(=O)C1CCCCC1)Nc1ccccc1Cl", "Potency": "inactive"}
{"smiles": "Cn1nnnc1Sc1ncnc2scc(-c3ccccc3Cl)c12", "Potency": "inactive"}
{"smiles": "Cc1cnc(-c2ccccc2C(C)C)nc1NCC1CCN(c2cccnc2)C1", "note": "(stereo not given)", "Potency": "inactive"}
{"smiles": "Fc1cccc(-c2ccc(Nc3nc(-c4ccncc4)nc4ccccc34)cc2F)c1", "Potency": "inactive"}
{"smiles": "CN1C(=O)Cc2cc([S+](=O)([O-])N3CCN([S+](=O)([O-])c4c(F)cccc4F)CC3)ccc21", "Potency": "inactive"}
{"smiles": "Cc1cc(C)nc(NC(=S)N2CCN(c3ccc(C(F)(F)F)cn3)CC2)c1", "Potency": "inactive"}
{"smiles": "COc1ccc(CN(Cc2ccccc2)S(=O)(=O)c2ccccc2)cc1COc1ccc(NC(C)=O)cc1", "Potency": "inactive"}
{"smiles": "Nc1nc(NCc2ccc(-c3ccnc(C(F)(F)F)c3)cc2)c2ccccc2n1", "Potency": "inactive"}
{"smiles": "CCOC(=O)CC(=O)Nc1ncnc2c1C(c1ccccc1)c1c(ccc3ccccc13)O2", "note": "(stereo not given)", "Potency": "inactive"}
{"smiles": "CC(=O)Nc1sc2c(c1-c1ccc(C(N)=O)cc1)CCNC2", "Potency": "inactive"}
{"smiles": "O=C(Nc1nnc(-c2ccncc2)s1)Nc1ccc(Cl)cc1F", "Potency": "inactive"}
{"smiles": "Cc1cc2c(s1)c1cnn(Cc3ccc(S(C)(=O)=O)cc3)c(=O)c1n2C", "Potency": "inactive"}
{"smiles": "NC(=O)C1CCN(c2ncc(-c3ccc4c(c3)OC(F)(F)O4)s2)CC1", "Potency": "inactive"}
{"smiles": "C/C(=C\\c1cccc(C(F)(F)F)c1)C1Nc2cccc3cccc(c23)N1", "Potency": "inactive"}
{"smiles": "COc1ccccc1C1N=C(Nc2nc3ccccc3o2)NC2=C1C(=O)CCC2", "note": "(stereo not given)", "Potency": "inactive"}
{"smiles": "Cc1ccc(N2CCC(CNc3nc(-c4ccccc4C(C)C)ncc3F)CC2)cn1", "Potency": "inactive"}
{"smiles": "O=C(Nc1ncc(-c2ccccc2)s1)c1ccc(-c2cccc([N+](=O)[O-])c2)o1", "Potency": "inactive"}
{"smiles": "Cc1csc(CNc2ncnc3ccc(-c4ccc(C(C)O)o4)cc23)n1", "note": "(stereo not given)", "Potency": "inactive"}
{"smiles": "COc1ccc(CSc2nc3ncc(Br)cc3[nH]2)cc1F", "Potency": "inactive"}
{"smiles": "O=C(Cc1ccc(Cl)c(Cl)c1)Nc1ccc(S(=O)(=O)Nc2ccccc2)cc1", "Potency": "inactive"}
{"smiles": "[O-][n+]1onc(-c2ccccc2)c1CO", "Potency": "inactive"}
{"smiles": "CC(=O)N1CCN(c2ccc(NCc3ccc4c(c3)OCO4)cc2)CC1", "Potency": "inactive"}
{"smiles": "O=S1(=O)N=C(Oc2ccc(-c3ccccc3)cc2)c2ccccc21", "Potency": "inactive"}
{"smiles": "Cc1ccc(OCCn2c(CCNC(=O)C3CC3)nc3ccccc32)cc1", "Potency": "inactive"}
{"smiles": "CC(=O)c1cccc(-c2csc(N3CCC(C(N)=O)CC3)n2)c1", "Potency": "inactive"}
{"smiles": "N#Cc1nc(Nc2cc(F)cc(F)c2)nc(Nc2cc(F)cc(F)c2)n1", "Potency": "inactive"}
{"smiles": "Cc1ccc(OCCn2c(CCNC(=O)Cc3ccccc3F)nc3ccccc32)cc1", "Potency": "inactive"}
{"smiles": "CC(=O)NC(c1cc(Cl)c2ccccc2c1O)C1CC1", "note": "(stereo not given)", "Potency": "inactive"}
{"smiles": "O=C(Nc1cncc(-c2cccc3ccccc23)c1)c1cccs1", "Potency": "inactive"}
{"smiles": "CC(Nc1nc(-c2ccccc2C(F)(F)F)nc2ccccc12)c1ccc(-c2ccccc2)cc1", "note": "(stereo not given)", "Potency": "inactive"}
{"smiles": "COc1cc(OC)cc(C2=Nn3c(nnc3-c3cccc(OC)c3)SC2)c1", "Potency": "inactive"}
{"smiles": "COc1ccc(C2c3c(nc(C)[nH]c3=O)Oc3ccc4ccccc4c32)cc1OC", "note": "(stereo not given)", "Potency": "inactive"}
{"smiles": "O=C(Nc1ccc(N2CCOCC2)c(F)c1)Nc1nnc(-c2ccncc2)s1", "Potency": "inactive"}
{"smiles": "Nc1ccc(-c2ccc(NC(=O)c3cccs3)cn2)cc1", "Potency": "inactive"}
